Laboratory results as given in PMC4336329 (PLoS ONE, 2015).
The whole screen tested about 310,000 compounds, of which about 14,000 (4.5%) showed an effect of 50% or more. The effect is printed as a negative number. The full list was thinned out, with strong results kept by preference.

What follows are compounds tested against human ether-à-go-go-related gene (hERG) potassium channel (human, UniProt Q12809) (assay: primary screen, population patch clamp on CHO cells stably expressing hERG; higher = less effect of the substance).
Chain of human ether-à-go-go-related gene (hERG) potassium channel (Q12809 whole entry, looked up): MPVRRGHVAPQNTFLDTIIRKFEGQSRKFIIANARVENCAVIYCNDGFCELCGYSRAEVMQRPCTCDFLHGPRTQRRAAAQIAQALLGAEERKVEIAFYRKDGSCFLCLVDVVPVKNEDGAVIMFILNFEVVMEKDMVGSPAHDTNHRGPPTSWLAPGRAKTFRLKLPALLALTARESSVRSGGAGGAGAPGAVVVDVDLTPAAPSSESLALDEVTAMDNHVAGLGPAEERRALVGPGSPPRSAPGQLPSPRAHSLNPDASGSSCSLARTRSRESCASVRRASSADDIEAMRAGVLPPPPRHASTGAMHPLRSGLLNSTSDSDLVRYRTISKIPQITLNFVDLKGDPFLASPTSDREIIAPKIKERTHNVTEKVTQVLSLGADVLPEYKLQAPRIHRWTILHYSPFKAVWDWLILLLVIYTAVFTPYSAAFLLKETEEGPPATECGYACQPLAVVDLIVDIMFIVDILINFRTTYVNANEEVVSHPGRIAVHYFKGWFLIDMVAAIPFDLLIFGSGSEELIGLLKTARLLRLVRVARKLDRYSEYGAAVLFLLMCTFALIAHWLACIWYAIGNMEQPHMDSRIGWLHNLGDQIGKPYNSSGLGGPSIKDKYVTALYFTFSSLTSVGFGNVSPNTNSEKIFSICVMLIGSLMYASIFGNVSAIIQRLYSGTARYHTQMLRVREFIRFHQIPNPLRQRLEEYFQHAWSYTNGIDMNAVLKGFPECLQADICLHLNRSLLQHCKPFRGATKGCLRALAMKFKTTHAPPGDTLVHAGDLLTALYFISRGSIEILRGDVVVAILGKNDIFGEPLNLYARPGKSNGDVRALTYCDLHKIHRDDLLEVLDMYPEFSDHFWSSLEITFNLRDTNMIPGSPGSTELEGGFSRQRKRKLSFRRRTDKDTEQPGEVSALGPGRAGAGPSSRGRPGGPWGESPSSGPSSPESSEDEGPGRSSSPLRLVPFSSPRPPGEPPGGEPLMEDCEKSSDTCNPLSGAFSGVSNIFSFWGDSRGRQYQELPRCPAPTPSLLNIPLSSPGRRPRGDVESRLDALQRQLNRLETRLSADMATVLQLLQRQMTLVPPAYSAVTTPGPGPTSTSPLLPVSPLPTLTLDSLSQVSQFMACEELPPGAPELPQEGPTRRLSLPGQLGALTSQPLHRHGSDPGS
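Note: peak tail current of the secondary pulse compared with the same well before compound.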

| SMILES | hERG current change (%, negative = inhibition) at 10uM [%] |
| --- | --- |
| O=C(NCC1CCCO1)c1c(O)c2cccc3c2n(c1=O)CC3 (centres unmarked) | 10.4 |
| COc1cccc(NC(=O)CSc2nnc(-c3ccco3)c(-c3ccco3)n2)c1 | -59.6 |
| CCCNC(=S)N1CCC(C(=O)c2ccc3c(c2)OCCO3)CC1 | -28.9 |
| Nc1nc2ccccc2n1CCOc1ccccc1Cl | -3.5 |
| COc1ccc(-c2nnc(SCC(=O)NC3CCCCC3)o2)cc1OC | -9.47 |
| COc1ccc(S(=O)(=O)N2CCC(C(=O)N[C@@H](C)C(=O)NC3CCCC3)CC2)cc1 | 13.4 |
| CCCC(c1nnnn1Cc1ccc(OC)cc1)N1CCN(C(=O)c2ccco2)CC1 (centres unmarked) | -51.3 |
| CN(C)CCCN(C(=O)c1ccco1)c1nc2ccc(Cl)cc2s1.Cl | -73.4 |
| CC(=C/c1ccccc1)/C=C1/SC(N2CCOCC2)=NC1=O | -20.1 |
| O=C1CC(N2CCN(Cc3ccc(Cl)cc3)CC2)C(=O)N1CCc1ccccc1 (centres unmarked) | -37.4 |
| COc1ccc(CC(C)CC(=O)NCCc2ccc(OC)c(OC)c2)cc1 (centres unmarked) | 18.9 |
| CCOC(C(=O)OCCCN(CC)CC)(c1ccccc1)c1ccccc1.Cl | -11.5 |
| O=C1N=C(N2CCOCC2)S/C1=C/c1ccc(-c2ccc(F)cc2)o1 | 2.43 |
| COc1ccc(OCC(=O)N2CCc3c([nH]c4ccccc34)C2c2ccccn2)cc1 (centres unmarked) | 21.4 |
| COc1cccc(CNC(=O)CCNS(=O)(=O)c2cccs2)c1 | -5.11 |
| O=C1C2CCCCN2C(=O)N1CCCCN1CCN(c2ccc([N+](=O)[O-])cc2)CC1 (centres unmarked) | -75.8 |
| O=C1CC(c2ccccc2)n2nc(NC(=O)C3CCCO3)nc2N1 (centres unmarked) | -10 |
| Cc1cc(O)c(-c2ccno2)cc1Cl | 13 |
| Cc1cc(C(=O)CSc2nc(N)cc(N)n2)c(C)n1-c1cccc(F)c1 | -14.2 |
| Cc1ccc(CCN2CC(C(=O)O)CC2=O)cc1 (centres unmarked) | -0.636 |
| Cc1nnc2ccc(N3CCN(c4ccccn4)CC3)nn12 | -57 |
| Nc1cc(=O)[nH]c(SCc2nnnn2-c2ccc(Cl)cc2)n1 | 4.04 |

| SMILES | hERG current change (%, negative = inhibition) at 10uM [%] |
| --- | --- |
| CN1CCN(C(=O)CC2(CC(=O)O)CCCC2)CC1.Cl | -1.66 |
| Clc1ccc(-n2cc(-c3ccc(Br)cc3)[n+]3c2CCCCC3)cc1.[Br-] | -49.4 |
| C=CCN1C(=O)/C(=C/c2ccc(OC)cc2)S/C1=N/c1nccs1 | 13.4 |
| O=C(NCCCN1CCCC1=O)c1cccc(Oc2ccccc2)c1 | 10.5 |
| Cc1cccc(C(=O)Oc2csc(=S)n2C(=O)c2cccc(C)c2)c1 | 6.76 |
| CCCc1cc(=O)[nH]c(SC/C=C/c2ccccc2)n1 | 9.33 |
| CN1CCN(c2ccc(-c3ccnn3C(=O)Nc3ccccc3)cc2)CC1 | -11.5 |
| Cc1ccc(C(=O)NCCn2cc(SCC(=O)Nc3nnc(C)s3)c3ccccc32)cc1 | -3.05 |
| COc1cc2nc(N3CCN(C(=O)[C@H]4COc5ccccc5O4)CC3)nc(N)c2cc1OC | -37.7 |
| OCCC1CN(Cc2cccn2-c2ncccn2)CCN1CCc1ccccc1 (centres unmarked) | -68.2 |
| COc1ccc2[nH]c(=O)c(CN(CC3CCCO3)C(=O)Nc3ccccc3)cc2c1 (centres unmarked) | -2.72 |
| CCCCNc1c(-c2ccc(-c3ccc(C(C)=O)cc3)c(OC)c2)nc2cnccn12.O=C(O)C(F)(F)F | -52.3 |
| S=C(NCc1ccccc1)N1CCN(C(=S)NCc2ccccc2)CC1 | 12.9 |
| Cc1ccc(S(=O)(=O)N2CCCCC2)cc1NC(=O)c1cc(=O)[nH]c2ccccc12 | -6.61 |
| O=C(NCCC(=O)N1CCCC1)c1ccccc1Cl | 22 |
| O=C(CSc1nc2c(cnn2-c2ccccc2)c(=O)[nH]1)N1N=C(c2cccs2)CC1c1ccc(F)cc1 (centres unmarked) | 16 |
| Cc1ccc2oc(C(=O)N3CCN(c4cccc(C)n4)CC3)c(C)c2c1 | 8.84 |
| O=C(c1cccnc1Cl)N(Cc1ccccc1)Cc1ccccc1 | -17.7 |
| CN(C)CCN(C)Cc1c2ccccc2c(CN(C)CCN(C)C)c2ccccc12 | 0.802 |
| CCN1C(=O)/C(=C2/C=CC=CN2C)SC1=S | -35.2 |
| O=C(N/C(=C\c1ccc([N+](=O)[O-])cc1)C(=O)N1CCCCC1)c1ccco1 | -70.3 |
| CS(=O)(=O)Cc1ccc(C(=O)N2CCCC2c2cccs2)cc1 (centres unmarked) | 16.9 |

| SMILES | hERG current change (%, negative = inhibition) at 10uM [%] |
| --- | --- |
| CCN1C(=O)CC(N2CCN(c3cccc(OC)c3)CC2)C1=O (centres unmarked) | 14.1 |
| Cc1nn(-c2ccc([N+](=O)[O-])cc2)c(N)c1-c1ccccc1 | -19.1 |
| COc1ccccc1OCC(=O)Nc1ncc(C)s1 | -6.77 |
| O=C(NCCCn1ccnc1)/C(=C\c1cccnc1)NC(=O)c1ccco1 | -0.164 |
| Cc1ccc(CSCC(=O)Nc2ccc3c(c2)OCO3)cc1 | -14.5 |
| CC1(C)NC(=O)N(CCCCOc2cccc(C(F)(F)F)c2)C1=O | -6.92 |
| Cc1cc2oc(=O)cc(CN3CCN(Cc4ccc5c(c4)OCO5)CC3)c2cc1C | -17.2 |
| COCCN(C(=O)COC(=O)c1sccc1C)c1c(N)n(Cc2ccccc2)c(=O)[nH]c1=O | 15.4 |
| CCOc1cc(CNc2ccc3c(c2)CCC3)ccc1OC | -8.96 |
| CN(C)CC#CCOC(c1ccccc1)c1ccccc1.Cl | -16.1 |
| O=C(CN1CCN(c2ccccc2F)CC1)c1ccc(O)c(O)c1 | -70.7 |
| Cc1ccc2c(c1)sc1nc(=O)n(-c3ccc(Cl)cc3)c(=O)n12 | 6.6 |
| C/C(=N/NC(=O)c1ccc2c(c1)OCO2)c1cccc([N+](=O)[O-])c1 | -10.1 |
| CCc1ccc2[nH]c(=O)c(CN(CCCO)C(=O)NCc3ccccc3)cc2c1 | -13 |
| Cc1ccccc1CSc1nnc(-c2ccccn2)n1C | -1.96 |
| O=C(O)c1ccccc1SSc1ccccc1C(=O)O | 25.5 |
| O=C(NC1CCCCC1)c1cc2ccccc2cc1O | -12.7 |
| CNc1nnc(-c2ccc(N(C)C)cc2)s1 | 8.65 |
| CCN(c1ccccc1)S(=O)(=O)c1ccc(Cl)c(NC(=O)COC(=O)c2ccc(O)cc2)c1 | 6.44 |
| O=C(/C=C/c1ccccc1Cl)Nc1ccc(-c2nnc3n2CCCCC3)cc1 | -6.47 |
| CCOCCCn1c(=NC(=O)c2ccc(OC)c(OC)c2)c(C#N)cc2c(=O)n3cccc(C)c3nc21 | -63.4 |
| CC[n+]1ccc(/C=C/c2c[nH]c3ccccc23)cc1.[Cl-] | -6.54 |

| SMILES | hERG current change (%, negative = inhibition) at 10uM [%] |
| --- | --- |
| CCOC(=O)c1ccc(NC(=O)c2ccnn2C)cc1 | 4.61 |
| CCNC(=O)CN(CCc1ccccc1)S(C)(=O)=O | 17.8 |
| Cc1ccc(N2C(=O)C(Cl)=C(N3CCOCC3)C2=O)c(C)c1 | 14.6 |
| CC12CN(C(=O)c3ccccc3Br)CC(C)(CN(C(=O)c3ccccc3Br)C1)C2=O | -4.96 |
| CC(C)(C)OC(=O)NCCCCCNC(=O)c1[nH]cnc1C(=O)NC1CCN(C(=O)OC(C)(C)C)CC1 | -78.1 |
| Cc1cccc(Nc2nn3c(=O)c4ccccc4nc3s2)c1 | 23.6 |
| CCn1ccnc1CN(C)Cc1cn(C)nc1-c1ccccc1F | 13.2 |
| O=C(CN1CCCCC1)Nc1cc(Cl)ccc1Oc1ccccc1 | 12.5 |
| O=C(O)C1CC(=O)N(CCc2ccc(F)cc2)C1 (centres unmarked) | -8.39 |
| O=C(c1c[nH]c2ccc(S(=O)(=O)N3CCOCC3)cc2c1=O)N1CCC2(CC1)OCCO2 | 23.7 |
| CN(Cc1ccccc1)CC(O)COc1ccc(CNCCc2cccnc2)cc1 (centres unmarked) | -11.5 |
| Cl.N=c1sccn1CC(=O)Nc1ccc(Cl)c(S(=O)(=O)N2CCOCC2)c1 | -50.4 |
| COC(=O)c1ccccc1NC(=O)c1cc2nc(C3CC3)cc(C(F)(F)F)n2n1 | 9.42 |
| NC(=O)c1cc[n+](CC2=C(C(=O)[O-])N3C(=O)[C@@H](NC(=O)C(c4ccccc4)S(=O)(=O)[O-])[C@H]3SC2)cc1.[Na+] (some centres unmarked) | 20.3 |
| CCOC(=O)c1cnc2ccc(OCC)cc2c1N1CCN(c2ccccc2OC)CC1 | -5.78 |
| CSCCC(=O)N1CCCC(N(C)CCc2ccccc2)C1 (centres unmarked) | -56.8 |
| Cn1c(=O)c2c(nc(CN3CCN(C(=O)c4ccco4)CC3)n2CCCO)n(C)c1=O | -27.6 |
| CC(C)(CN1CCNCC1)NS(=O)(=O)c1ccc(Cl)cc1 | -60.3 |
| COc1ccc(C(=O)N/C(=C\c2ccc3c(c2)OCO3)C(=O)Nc2ccc(C(=O)O)cc2)cc1 | 17.8 |
| CCOC(=O)Cc1csc(NC(=O)C(C)c2ccc([N+](=O)[O-])cc2)n1 (centres unmarked) | -55.9 |
